The record followed here is PubChem BioAssay (NCATS).

Inconclusive results are not listed. Active and inactive are the calls of the source. The call rests on the fitted dose curve; in most records, active means well fitted inhibition curve with a large enough effect; inconclusive means small, poorly fitted or top-dose-only effect; inactive means no such curve, though single readings can be large or run the other way.

In one test the target is Retinaldehyde dehydrogenase 3 (Homo sapiens) (UniProt P47895). Nature of the test: qHTS for Inhibitors of the Aldehyde Dehydrogenase Family (ALDH1A3) Primary screen (AID 2061315).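 Further: plate controls were DMSO vehicle for no effect and reference inhibitor for full effect.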 Particulars: ALDH inhibition qHTS; series mostly up to 56 µM. For orientation: qHTS replaces the single test concentration by a dilution series.
Consider `C[C@]12CC[C@H](O)CC1=CCC1C2CC[C@]2(C)C(n3cnc4ccccc43)=CCC12` (stereo not given in full), for which the Potency result is “inactive”.

Turning to `NS(=O)(=O)OC[C@@H]1C[C@@H](n2ccc3c(N[C@H]4CCc5ccccc54)ncnc32)C[C@@H]1O`, the Potency entry was “inactive”.

Consider `NCC(=O)Nc1ccc(-n2nc(C(F)(F)F)cc2-c2ccc3c(ccc4ccccc43)c2)cc1`, for which the Potency result is “inactive”.

With `Cc1cc(-c2ncc(CC(=O)Nc3ccc(-c4cnccn4)cn3)cc2C)ccn1`, the Potency result is “inactive”.

For `COc1ccc2cc(OCC3(C(=O)O)CN(C(=O)c4ccc(F)cc4)C3)ccc2c1`, the Potency result was “inactive”.

Regarding `COc1ccc(N(C)c2nc(C)nc3ccccc23)cc1`, the Potency result was “inactive”.

Take `NC(=O)c1cccc2cn(-c3ccc([C@@H]4CCCNC4)cc3)nc12`: the Potency entry was “inactive”.

In the case of `COc1ccc2c(OCc3nnc4ccc(-c5ccccc5)nn34)ccnc2c1`, the Potency result is “inactive”.

Consider `Cc1cc(OCc2nnc(SC3CCCC3)n2-c2cccnc2)ccc1-c1ccc(S(C)(=O)=O)cc1`, for which the Potency entry is “inactive”.

Turning to `CNC(=O)c1ccc(-c2cnc3ncc(Cc4ccc5ncccc5c4)n3n2)cc1F`, the Potency result is “inactive”.

For `COCCOc1ccc(N2CCN(CCn3ncc4c3nc(N)n3nc(-c5ccco5)nc43)CC2)cc1`, the Potency result was “inactive”.

Regarding `COC(=O)N(C)c1c(N)nc(-c2nn(Cc3ccccc3F)c3ncccc23)nc1N`, the Potency entry was “inactive”.

As to `Cn1c(CNc2ccc(C(=N)N)cc2)nc2cc(C(=O)N(CCC(=O)O)c3ccccn3)ccc21`, the Potency result is “inactive”.

Regarding `CN1CC[C@@H](NC(=O)Nc2ccc(C#N)cc2)C[C@@H]1c1nc2ccccc2[nH]1`, the Potency result is “inactive”.

`COc1cccc(Nc2c(C(N)=O)cnc3c(C)cc(S(=O)(=O)c4cccc(C(=O)N(C)C)c4)cc23)c1`: the Potency entry is “inactive”.

`CC(C)(N)C(=O)N[C@H](COCc1ccccc1)C(=O)N1CCC2(CC1)CN(S(C)(=O)=O)c1ccccc12`: the Potency entry is “inactive”.

Consider `COc1ccc(-n2c(SCCCN3C(=O)c4cccc5cccc(c45)C3=O)nnc2-c2ccncc2)cc1`, for which the Potency result is “inactive”.

For the molecule `COc1cccc2c(NCc3ccccc3)nc(-n3c(N)nc4ccccc43)nc12`, the Potency result is “inactive”.

Turning to `COC(=O)Nc1nc2ccc(C(=O)c3ccc(F)cc3)cc2[nH]1`, the Potency result was “inactive”.

As to `COc1cc2c(cc1OC)CN(CCc1ccc(NC(=O)c3cccc4c(=O)c5cccc(OC)c5[nH]c34)cc1)CC2`, the Potency entry is “inactive”.

Regarding `Cc1cccc(-c2nn3c(c2-c2ccnc4ccc(C(N)=O)cc24)CCC3)n1`, the Potency entry was “inactive”.

Take `COc1ccc(-n2nc(C(N)=O)c3c2C(=O)N(c2ccc(N4CCCCC4=O)cc2)CC3)cc1`: the Potency entry is “inactive”.

As for `CC(C)OC(=O)C1=CN(C(=O)c2ccc(F)c(F)c2)CC(C)(C)c2c1[nH]c1ccccc21`, the Potency result was “inactive”.

In the case of `CCCCNc1ncc(-c2ccc(CN3CCOCC3)cn2)c(NC2CCC(O)CC2)n1` (stereo not given), the Potency result was “inactive”.

As to `Cc1nnc(C(C)C)n1C1CC2CCC(C1)N2CC[C@H](NC(=O)C1CCC(F)(F)CC1)c1ccccc1` (stereo not given in full), the Potency entry is “inactive”.

System in another test: not listed separately
Nature of the test: BET inhibitor-based combinations targeting novel dependencies in MECOM-rearranged (r) AML: SET-2 cell line (AID 2202231). Further: nearly all actives have a fitted effect of over 35% in size. Further: potency means the concentration at half of the fitted maximal effect.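 On viability: plate controls were DMSO treated cells for no effect and wells without cells for full effect.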 Particulars: SET-2 AML cells viability, CellTiter-Glo luminescence, 48 h; viability: stronger effect = lower value, concentration not given here. The procedure, abridged: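 Viability of cells (500 per well) is scored by luminescent CellTiter-Glo at 48 hr post-dosing. Eleven-point titrations are normalized to DMSO and empty controls and reduced to AUC values.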
In general, viability refers to a read-out of living cells in per cent, often relative to untreated cells. Take `CCN(CCO)CCCC(C)Nc1ccnc2cc(Cl)ccc12` (stereo not given): the viability was 104% (inactive).

On to `CCCCc1oc2ccc(NS(C)(=O)=O)cc2c1C(=O)c1ccc(OCCCN(CCCC)CCCC)cc1`, for which the Potency was 18.6 µM (active).

For `Cn1cncc1C(N)(c1ccc(Cl)cc1)c1ccc2c(c1)c(-c1cccc(Cl)c1)cc(=O)n2C` (stereo not given), the Potency was 14.8 µM (active).

For `CC(C)(C)c1cc(C(=O)O)c(NC(=O)Nc2ccc3[nH]ncc3c2)s1`, the viability was 118% (inactive).

Consider `O=C(c1cc(Cc2n[nH]c(=O)c3ccccc23)ccc1F)N1CCN(C(=O)C2CC2)CC1`, for which the viability is 80.3% (inactive).

For `CCC(CC)C(c1ccc(Nc2nc3ccccc3s2)cc1)n1cncn1` (stereo not given), the Potency is 20.9 µM (active).

With `Cc1cc(C(=O)N2CCN(c3cccc(Cl)c3)CC2)n(-c2ccccc2)n1`, the Potency was 9.34 µM (active).

On to `COc1ccc(CCC(=O)Nc2nc3ccc(Cl)cc3s2)cc1OC`, for which the viability is 120% (inactive).

Take `CNC(=O)c1cccc(-c2ccc3c(N4CCOC[C@@H]4C)nc(N4CCOC[C@@H]4C)nc3n2)c1`: the Potency is 0.59 µM (active).

Take `Clc1cccc(-n2nnnc2NCc2ccccc2Oc2ccccn2)c1Cl`: the viability is 103% (inactive).

`O=C(C(c1ccccc1)c1ccccc1)N1CCN(CC(O)COc2cccc3ncccc23)CC1` (stereo not given): the Potency was 20.9 µM (active).

Regarding `OC[C@H]1O[C@@H](Oc2cc(O)cc(/C=C/c3ccc(O)cc3)c2)[C@H](O)[C@@H](O)[C@@H]1O`, the viability was 115% (inactive).

On to `C[C@H]1CN(C[C@H](Cc2ccccc2)C(=O)NCC(=O)O)CC[C@@]1(C)c1cccc(O)c1`, for which the viability is 120% (inactive).

As to `CC(C)(C)NC(=O)Nc1cccc(Nc2ncc(F)c(NC(C)(C)CO)n2)c1`, the Potency is 16.6 µM (active).

On to `O=C(NCC(=O)N1CC[C@H](NC2CCC(O)(c3ccc(-c4ncccn4)cn3)CC2)C1)c1cccc(C(F)(F)F)c1` (stereo not given in full), for which the viability is 98.1% (inactive).

In the case of `C[C@]12CC[C@H](O)CC1=CCC1C2CC[C@]2(C)C(n3cnc4ccccc43)=CCC12` (stereo not given in full), the viability is 118% (inactive).

Take `NS(=O)(=O)OC[C@@H]1C[C@@H](n2ccc3c(N[C@H]4CCc5ccccc54)ncnc32)C[C@@H]1O`: the Potency is 0.525 µM (active).

Regarding `NCC(=O)Nc1ccc(-n2nc(C(F)(F)F)cc2-c2ccc3c(ccc4ccccc43)c2)cc1`, the Potency is 11.8 µM (active).

For the molecule `Cc1cc(-c2ncc(CC(=O)Nc3ccc(-c4cnccn4)cn3)cc2C)ccn1`, the Potency was 11.8 µM (active).

As to `COc1ccc2cc(OCC3(C(=O)O)CN(C(=O)c4ccc(F)cc4)C3)ccc2c1`, the viability was 113% (inactive).

As to `COc1ccc(N(C)c2nc(C)nc3ccccc23)cc1`, the Potency was 0.0118 µM (active).

For `NC(=O)c1cccc2cn(-c3ccc([C@@H]4CCCNC4)cc3)nc12`, the Potency was 14.8 µM (active).

With `COc1ccc2c(OCc3nnc4ccc(-c5ccccc5)nn34)ccnc2c1`, the viability was 116% (inactive).

As for `Cc1cc(OCc2nnc(SC3CCCC3)n2-c2cccnc2)ccc1-c1ccc(S(C)(=O)=O)cc1`, the Potency was 6.61 µM (active).

Consider `CNC(=O)c1ccc(-c2cnc3ncc(Cc4ccc5ncccc5c4)n3n2)cc1F`, for which the viability is 95.9% (inactive).

Turning to `COCCOc1ccc(N2CCN(CCn3ncc4c3nc(N)n3nc(-c5ccco5)nc43)CC2)cc1`, the viability is 113% (inactive).

In the case of `COC(=O)N(C)c1c(N)nc(-c2nn(Cc3ccccc3F)c3ncccc23)nc1N`, the viability is 119% (inactive).

As for `Cn1c(CNc2ccc(C(=N)N)cc2)nc2cc(C(=O)N(CCC(=O)O)c3ccccn3)ccc21`, the viability is 116% (inactive).

For `CN1CC[C@@H](NC(=O)Nc2ccc(C#N)cc2)C[C@@H]1c1nc2ccccc2[nH]1`, the viability is 117% (inactive).

As for `COc1cccc(Nc2c(C(N)=O)cnc3c(C)cc(S(=O)(=O)c4cccc(C(=O)N(C)C)c4)cc23)c1`, the viability is 120% (inactive).

Turning to `CC(C)(N)C(=O)N[C@H](COCc1ccccc1)C(=O)N1CCC2(CC1)CN(S(C)(=O)=O)c1ccccc12`, the viability was 104% (inactive).

As for `COc1ccc(-n2c(SCCCN3C(=O)c4cccc5cccc(c45)C3=O)nnc2-c2ccncc2)cc1`, the viability was 102% (inactive).

Consider `COc1cccc2c(NCc3ccccc3)nc(-n3c(N)nc4ccccc43)nc12`, for which the Potency is 7.42 µM (active).

With `COC(=O)Nc1nc2ccc(C(=O)c3ccc(F)cc3)cc2[nH]1`, the Potency is 0.833 µM (active).

As for `COc1cc2c(cc1OC)CN(CCc1ccc(NC(=O)c3cccc4c(=O)c5cccc(OC)c5[nH]c34)cc1)CC2`, the viability was 111% (inactive).

As to `Cc1cccc(-c2nn3c(c2-c2ccnc4ccc(C(N)=O)cc24)CCC3)n1`, the viability is 108% (inactive).

Take `COc1ccc(-n2nc(C(N)=O)c3c2C(=O)N(c2ccc(N4CCCCC4=O)cc2)CC3)cc1`: the viability is 101% (inactive).

As for `CC(C)OC(=O)C1=CN(C(=O)c2ccc(F)c(F)c2)CC(C)(C)c2c1[nH]c1ccccc21`, the viability is 109% (inactive).

As for `CCCCNc1ncc(-c2ccc(CN3CCOCC3)cn2)c(NC2CCC(O)CC2)n1` (stereo not given), the viability is 114% (inactive).

`Cc1nnc(C(C)C)n1C1CC2CCC(C1)N2CC[C@H](NC(=O)C1CCC(F)(F)CC1)c1ccccc1` (stereo not given in full): the viability was 113% (inactive).
